Screens as filed in PubChem.
EWS-Fli inh: EWS/Fli transcriptional activity inhibition. A673 NR0B1-luciferase reporter, viability-normalised. inhibition, % at 12.6 µM. actives 0.67% (n = 350,000). AID 651661;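 active means mean inhibition of at least 50% after viability correction, with every replicate also passing that limit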;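 further: firefly luciferase signal divided by Alamar Blue viability fluorescence both relative to DMSO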
F508del corr: correctors of CFTR F508del function in bronchial epithelial cells. CFBE cells, YFP halide quenching; stimulated with forskolin plus potentiator P3; % fluorescence drop versus neutral controls. activity (quench increase), % at 7.58 µM. actives 0.36% (n = 350,000);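 active means mean added fluorescence quench of at least 8% versus neutral control, with both replicates also reaching 8%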;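 further: cells transiently co-express mutant CFTR-F508del with the halide-sensitive YFP; corrector assay measuring rescue of mutant channel to the surface after 24 h compound exposure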
PAX8 inh HTS: inhibitors of PAX8 transcriptional activity in RMG-I cells | AID 652154 | actives 1.2% (n = 360,000) | RMG-I TPO-luciferase reporter, SteadyGlo, 24 h | inhibition, % at 12.6 µM;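 active means mean replicate inhibition at least 60% with every replicate also reaching 60%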;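 further: luciferase light reporting Pax8 driven TPO promoter activity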
GSIS activator: GLuc luminescence reporter in INS-1E cells, primary screen for activators of glucose-dependent secretion of insulin; INS-1E GLuc reporter insulin secretion, 2-3 h; actives 0.61% (n = 370,000); activation, % at 16.6 µM; AID 743287;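 active means lowest replicate activation of at least 40%, so every replicate reaches that level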
HIV Env fusion: inhibitors of HIV Env-mediated cell fusion; HeLa-JRFL Env/CEM21 cell fusion, luciferase; inhibition, % at 12.3 µM; actives 1.1% (n = 360,000);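 active means mean replicate inhibition score of at least 50 and every replicate individually at or above 50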
PGC1a acetyl inh: lowers PGC1a acetylation signal in U2OS cells; AlphaScreen anti-acetyl-lysine; with virally co-expressed GCN5 acetyltransferase; inhibition, % at 15.6 µM; actives 0.17% (n = 350,000); AID 651687;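 active means every replicate shows inhibition of at least 40%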
Of the large screens only hits and unclear results are named; the others gave an inactive call; ! = repeats disagree; [ ] = remark or other dose. A selection: hits, their analogues and other compounds. The true share with any hit is near 2.7%.

COc1ccc(C(=O)CC(=O)c2ccccc2)cc1	none
C[C@@H]1CN([C@@H](C)CO)S(=O)(=O)c2ccc(C#C[C@@H](C)O)cc2O[C@@H]1CN(C)C(=O)Nc1ccccc1	none
O=C(Cn1c(COc2ccc(Cl)cc2)nc2ccccc21)NCC(F)(F)F	none (no result: EWS-Fli inh, F508del corr, PGC1a acetyl inh)
C[C@H](CO)N1C[C@H](C)[C@@H](CN(C)C(=O)Nc2ccccc2)Oc2ccc(NC(=O)Nc3ccc(C(F)(F)F)cc3)cc2CC1=O	none
O=C(Nc1ccccc1)[C@@H]1[C@@H](CO)[C@@H]2Cn3c(cccc3=O)[C@@H]2N1CC1CC1	none (no result: PAX8 inh HTS, HIV Env fusion, PGC1a acetyl inh)
CCCc1cn(CC[C@H]2CC[C@@H](NC(=O)Cc3cccnc3)[C@@H](CO)O2)nn1	none
COc1ccc(NC(=O)Nc2ccc3c(c2)C(=O)N([C@@H](C)CO)C[C@@H](C)[C@H](CN(C)C(=O)Nc2ccc(C(F)(F)F)cc2)OCCCC[C@H](C)O3)cc1	none
CC(=O)OCC(=O)C1(O)CCC2C3CCC4=CC(=O)C=CC4(C)C3C(O)CC21C (stereo not given)	none
C[C@@H]1CN([C@H](C)CO)C(=O)Cc2cc(NC(=O)C3CCCCC3)ccc2O[C@@H]1CN(C)S(=O)(=O)c1ccc(F)cc1	none (no result: HIV Env fusion)
CCCN1[C@H](C(=O)N[C@@H](C)c2ccccc2)[C@@H](CO)[C@@H]2Cn3c(ccc(-c4cccc(F)c4)c3=O)[C@@H]21	HIV Env fusion 64[16.7 µM] (no result: F508del corr, PAX8 inh HTS, PGC1a acetyl inh)
CCCCc1nnc(NC(=O)CCS(=O)(=O)c2ccc(Cl)cc2)s1	PAX8 inh HTS 76.8 (no result: HIV Env fusion)
O=C(Nc1ccc(F)cc1)Nc1ccc(N2CCCC2)c(S(=O)(=O)Nc2ccccc2Cl)c1	PAX8 inh HTS 88 (no result: F508del corr, GSIS activator, PGC1a acetyl inh)
C[C@H](CO)N1C[C@H](C)[C@@H](CN(C)S(=O)(=O)c2ccc(Cl)cc2)OCCCC[C@H](C)Oc2ccc(NC(=O)CCC(F)(F)F)cc2C1=O	none
CCOc1ccc(C(=O)OCC(=O)Nc2cc(C)on2)cc1OCC	GSIS activator 62 (no result: EWS-Fli inh, F508del corr, PAX8 inh HTS)
COc1ccc(S(=O)(=O)N(C)C[C@H]2OCCCC[C@@H](C)Oc3ccc(NC(=O)Nc4ccccc4)cc3C(=O)N([C@H](C)CO)C[C@@H]2C)cc1	none
Cc1nc2ccccc2c2oc(C(=O)NCc3ccc4c(c3)OCO4)cc12	HIV Env fusion 88
CC1=CC(C)(C)N2C(=O)C3(NCCc4c3[nH]c3ccccc43)c3cc(C)cc1c32 (stereo not given)	PAX8 inh HTS 88.2
O=C(N/N=C/c1ccc2c(c1)OCO2)c1ccc(Cl)cc1Cl	GSIS activator 58
COc1ccc(Nc2c(CCc3ccccc3)nc3nc(C)cc(C)n23)cc1	HIV Env fusion 85 (no result: PGC1a acetyl inh)
COc1cccc(-c2cnc3c(c2)C(=O)N([C@H](C)CO)C[C@H](C)[C@H](CN(C)C(=O)Nc2cccc4ccccc24)O3)c1	HIV Env fusion 89[16.7 µM]
CC(C)(O)c1cn([C@@H]2C[C@@H]3O[C@@H](CO)CC[C@@H]3O[C@@H]2CCc2ccc(-c3cccnc3)cc2)nn1	none (no result: GSIS activator, HIV Env fusion)
O=C(C[C@@H]1CC[C@H](NC(=O)c2ccc3c(c2)OCO3)[C@H](CO)O1)NC1Cc2ccccc2C1	none
COc1ccc(S(=O)(=O)N(C)C[C@@H]2OCCCC[C@@H](C)Oc3ccc(NC(=O)Nc4ccccc4)cc3C(=O)N([C@H](C)CO)C[C@H]2C)cc1	HIV Env fusion 76[16.7 µM]
COc1ccc(S(=O)(=O)N2CCCCC2)cc1NC(=O)C1CCCC1	GSIS activator 52
Cn1cc(C(=O)OCC2CCN(CCNS(C)(=O)=O)CC2)c2ccccc21	F508del corr 16
CCC(=O)N(C)C[C@H]1Oc2cc(/C=C/c3ccccc3)ccc2S(=O)(=O)N([C@@H](C)CO)C[C@@H]1C	none (no result: PAX8 inh HTS)
COc1ccccc1/C=N/N(C(C)=O)c1nc(-c2ccc(F)cc2)cs1	none (no result: EWS-Fli inh, F508del corr, PAX8 inh HTS, GSIS activator)
C[C@H]1CN([C@@H](C)CO)S(=O)(=O)c2ccc(C#Cc3ccc(F)cc3)cc2O[C@H]1CN(C)C(=O)NC1CCCCC1	F508del corr 10.1, PAX8 inh HTS 77.5
O=C(CCN1CCN(Cc2ccccc2)CC1)Nc1ccc(OCc2ccccc2)cc1	HIV Env fusion 59 (no result: EWS-Fli inh, F508del corr, PAX8 inh HTS, GSIS activator)
N#C/C(=C\c1cccs1)C(=O)c1ccccc1Cl	PAX8 inh HTS 64.4 (no result: PGC1a acetyl inh)
C[C@@H]1CN([C@@H](C)CO)C(=O)c2cc(-c3cccc(F)c3)cnc2O[C@@H]1CN(C)C(=O)C1CCCCC1	none (no result: PAX8 inh HTS)
O=C(CN1CCOCC1)NCC[C@H]1CC[C@H](NC(=O)c2ccc3c(c2)OCO3)[C@H](CO)O1	none
